Assay outcomes deposited in PubChem BioAssay by National Center for Advancing Translational Sciences (NCATS).
In the library only some 6.2% were active in any assay of this set; here they are far more common.
MARV entry inh: inhibitors of Marburg virus binding or cell entry; Marburg virus pseudotyped entry inhibition, cell reporter; 300,000 tested, 1.8% active; Potency, µM (doses to about 37.8 µM), for inactives: at the highest dose activity change, negative = inhibition, actives largely listed as inhibitors; calls by dose curve; tested in HEK293 cells; further: potency means the concentration at half of the fitted maximal effect
FMDV antiviral: antivirals against foot and mouth disease virus; FMDV antiviral cell-based qHTS; Potency, µM (series often up to 57.9 µM), for the others: at the top dose activity change, negative = inhibition, hits mostly inhibitors; 410,000 tested, 1.2% active; AID 1159524; calls by dose curve; tested in HEK293T cells; further: read-out not given here; potency means the concentration at half of the fitted maximal effect; nearly all actives have a fitted effect of over 45% in size
LASV entry inh: Lassa virus entry inhibition. 300,000 tested, 1.2% active. Potency, µM (highest dose often 37.9 µM), for inactives: top-dose activity change, negative = inhibition, most hits filed as inhibitors. Lassa virus pseudotype entry inhibition, cell reporter; calls by dose curve; tested in HEK293 cells; further: potency means the concentration at half of the fitted maximal effect; nearly all actives have a fitted effect of over 50% in size
HCMV inh: human cytomegalovirus inhibition | HFF cells, HCMV-luciferase reporter, 72 h; active compounds read low | activity change, negative = inhibition, % at 57.5 µM | 410,000 tested, 4.5% active; in the data active means activity change below about -60%; inconclusive means no clear call, values can overlap the other calls; inactive means above about -39%
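Two compound doses tested in HFFs infected with HCMV-luciferase, MOI 1 PFU/cell, 72 h at 37C. Lysate luminescence read with OneGlo; data normalized against buffer-only and 10uM Salinomycin inhibitor controls.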
Active calls of the source: *; [ ] = remark or other dose. On the % scale 0 is the no-effect control and ±100 the full control effect.

`Cc1c(/C=N/NC(=O)COc2ccccc2[N+](=O)[O-])c2ccccc2n1C` gave MARV entry inh -23.4%, FMDV antiviral -14.7%, LASV entry inh -3.6% and HCMV inh 13.1.
`Cc1c(C(=O)OCc2ccccc2)[nH]c2c1C(=O)CC(c1ccc(N(C)C)cc1)C2` (stereo not given) gave MARV entry inh 0.5%[46.1 µM], FMDV antiviral -1.2%, LASV entry inh -0.5%[46.1 µM] and HCMV inh -3.4.
CCOC(=O)c1cc(C)n(CCc2ccccc2)c1C was read as MARV entry inh -1.6%[46.1 µM], FMDV antiviral 0.0%, LASV entry inh -3.3% and HCMV inh -1.1.
Screening O=C(NN=Cc1cc(=O)[nH]c(=O)[nH]1)c1ccncc1 returned MARV entry inh 13.2%, FMDV antiviral -16.4%, LASV entry inh 15.4% and HCMV inh -67.5*.
Screening O=C1NC(=O)N(c2ccccc2)C(=O)/C1=C\C=C\c1ccccc1 returned MARV entry inh 0.8%[46.1 µM], FMDV antiviral 12.6µM*, LASV entry inh -1.9% and HCMV inh 41.4.
For O=[N+]([O-])c1cccc(CSC2=NCCN2S(=O)(=O)c2ccccc2)c1 the results were FMDV antiviral inconclusive and HCMV inh -74.4*.
`COc1cc(NC(=O)CCCN2C(=O)CCn3nc(-c4cn(C)c5ccccc45)cc32)cc(OC)c1` gave FMDV antiviral inconclusive, LASV entry inh 11.5%[46.1 µM] and HCMV inh 15.3.
For c1csc(CNc2ccnc(-c3ccoc3)n2)c1 the results were FMDV antiviral 8.6%.
Screening CC1(CCc2ccc3c(c2)OCO3)NCCc2c1[nH]c1ccccc21 (stereo not given) returned FMDV antiviral -23.3% and HCMV inh -86.9*.
`CCc1c(C)sc2c1CCN(C(=O)Nc1ccc(F)c(Cl)c1)C2c1ccc(F)cc1` (stereo not given) gave FMDV antiviral 39.8µM*, LASV entry inh inconclusive and HCMV inh -103.7*.
`Cc1ccc(C(=O)COC(=O)c2cccs2)cc1` gave MARV entry inh inconclusive, FMDV antiviral 22.4µM*, LASV entry inh -16.6% and HCMV inh 36.3.
`CCCCCCc1cc2cc(-c3nnc(-c4ccccc4OC)o3)c(=O)oc2cc1O` gave MARV entry inh inconclusive, FMDV antiviral inconclusive, LASV entry inh inconclusive and HCMV inh -73.6*.
Screening CCOC(=O)C1=C(CN2CCN(c3ccc(C)cc3C)CC2)NC(=O)NC1c1ccc(OC)cc1 (stereo not given) returned FMDV antiviral inconclusive, LASV entry inh inconclusive and HCMV inh -81.6*.
`CCOC(=O)CSc1nc(CC)nc2ccccc12` gave MARV entry inh -1.8%, LASV entry inh -6.3% and HCMV inh -16.1.
For C[C@H]1CCCC=CC2C[C@H](O)C[C@@H]2[C@H](O)C=CC(=O)O1 (stereo not given in full) the results were FMDV antiviral -18.8%.
`COC(=O)[C@H]1[C@H](CO)[C@H]2Cn3c(cccc3=O)[C@@H]1N2Cc1cocn1` gave HCMV inh -13.2.
`CC(C)CCn1c(SCC(=O)N2CC(=O)Nc3ccccc32)nc2scc(-c3cccs3)c2c1=O` gave MARV entry inh -17.1%, FMDV antiviral -12.9%, LASV entry inh 23.9% and HCMV inh -7.9.
Screening CN1/C(=C\C(=S)NC(=O)c2ccc([N+](=O)[O-])cc2)C(C)(C)c2ccccc21 returned FMDV antiviral 5.0% and HCMV inh -36.1.
`COC(=O)c1scc(-c2ccc(C)cc2)c1S(=O)(=O)Nc1c(C)cc(C)cc1C` gave FMDV antiviral 19.9%, LASV entry inh -2.6%[46.1 µM] and HCMV inh 18.5.
For Cc1ccc(C(=O)c2ccccc2C(=O)OCC(=O)Nc2ccc(SC(F)F)cc2)cc1 the results were MARV entry inh inconclusive, FMDV antiviral -7.0%, LASV entry inh 11.2µM* and HCMV inh -34.4.
For Cc1ccc(C)c(NC(=S)NC(NC(=O)N(C)C)C(Cl)(Cl)Cl)c1 (stereo not given) the results were MARV entry inh 8.2%, LASV entry inh -5.3% and HCMV inh 29.8.
For N/C(=N\c1nc(CSc2ccc(Cl)cc2)cc(=O)[nH]1)Nc1cccc2ccccc12 the results were MARV entry inh inconclusive, FMDV antiviral -8.8%, LASV entry inh 1.8% and HCMV inh -72.6*.
COc1cc(=O)n2c(c1C(=O)N(C)Cc1nonc1C)CCN(Cc1c(F)cccc1F)CC2 was read as FMDV antiviral -2.6%.
Screening COc1nonc1NC(=O)CSc1nc2ccccc2[nH]1 returned MARV entry inh 12.6%, FMDV antiviral -13.5%, LASV entry inh 28.2% and HCMV inh -64.1*.
